Consider 14 molecules from article PMC12136788.

To fix the notation:
T1: UNK ZnF1-3 (human, UniProt Q9C0B0 31-174)
T1 sequence: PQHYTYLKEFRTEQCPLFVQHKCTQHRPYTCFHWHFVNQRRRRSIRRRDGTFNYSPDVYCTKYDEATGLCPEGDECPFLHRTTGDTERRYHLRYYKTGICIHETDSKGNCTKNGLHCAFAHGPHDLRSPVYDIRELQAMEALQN

B1: 74654529_74654649_2250_CDS_ENSG00000113161_ENST00000287936|human|control|control (ssRNA)
RNA: GGGAGUUCUACAGUCCGACGAUCUCUGACAACCUUGGCUGGAAUGACAGCUUCACAAACAACAGAUUUUCCUCUUCCCUCUAUCCAAUUUAUAGCAGCAGGUUUCUUGUCAGUACAAUAGUUACCACUAACGGCUAGAAUCUGCAACAGAGGAUUGAGCAUCA
B2: chr22:19452774:19452775:-_ENSG00000070010_ENST00000399523|hu_hu|hu_hu_hu_mus_False|18_88 (ssRNA)
RNA: GGGAGUUCUACAGUCCGACGAUCCUUCUCAUUGUAGUUGAUAGCAAUCACAUCCCCAGUCGUCAGACAGGCGAAGUUUCUCAAUGCAUUUUCUAAUACCGCUUUAGGGUUGGUAAUGUCCAGGAAGUCUGGGCUCUGAGGCUGCAACAGAGGAUUGAGCAUCA
B3: chrX:100667754:100667755:+_ENSG00000126945_ENST00000316594|hu_hu|FALSE|FALSE (ssRNA)
RNA: GGGAGUUCUACAGUCCGACGAUCUCCGUAUCUAUGAUCAGACAUUCCUGAAAAACAGUAAUUGAGGUCUCUUCCAAAUCUAUCAGACCCAAAGCCAUAUCCAUCAUUAUAGCCACCAUAGUCAUCAUAGCCUCCAUACCCUCCCAACAGAGGAUUGAGCAUCA
B4: 31508769_31511148_1743_CDS_ENSG00000113360_ENST00000513349|human|control|control (ssRNA)
RNA: GGGAGUUCUACAGUCCGACGAUCAGGGUGGGCCUUUUUGCGUUUGAUUUCUGCAAUAACGUCAAAAACUUCAGAGUCUGAGCUGCUAGAACAGGUGCUGUCCUCAUCAGACUCACACUCGGAUUCACUGGAACUCUCUAAAUCCAACAGAGGAUUGAGCAUCA
B5: chr16:94664382:94664383:+_ENSMUSG00000040785_ENSMUST00000117648|mus_hu|motif|central (ssRNA)
RNA: GGGAGUUCUACAGUCCGACGAUCAAAAGCUGGUGCUGAAGAUGAAUCUGACACUGGUUUAGACUUUACAUCUGGUUUAAAUUCCCGGGCAGCUGGAUUCAGUUGUAGUUUAACUCGUACAUACUCCCCUGCUUUUGAAAUUUCCAACAGAGGAUUGAGCAUCA
B6: chr3:127788656:127788657:+_ENSG00000058262_ENST00000243253|hu_mus|motif|central (ssRNA)
RNA: GGGAGUUCUACAGUCCGACGAUCAAUUCACUUCUACUGGUUUUUUGCCAAUGCCAGAAAAAGCAAAAUUUCAAAUUGGAAAUUUCCGGGCACUUUACACAGUGGAAUGAAAAGAUAUGAAAUUUUAAAAAAAAUUAAAAAAAACAACAGAGGAUUGAGCAUCA
B7: chr17:65740002:65740003:+_ENSG00000130935_ENST00000581375|hu_hu|hu_hu_hu_mus_False|48_58 (ssRNA)
RNA: GGGAGUUCUACAGUCCGACGAUCAACAAAUCUUUCUUCCCUGGACGAACAGGAAGAUUCAUAUUAAAAAAAAUAUAUGUCUAUGAAGGAGAAUUGAGUGGCCACACCUUUACUCCCAGCACUUUGGGAGGUGGAUCUCUGAGUCAACAGAGGAUUGAGCAUCA
B8: chr1:163112212:163112213:-_ENSG00000143248_ENST00000313961|hu_hu|hu_hu_hu_mus_False|48_48 (ssRNA)
RNA: GGGAGUUCUACAGUCCGACGAUCUUUUAUUAUCAGUAAGAGUGAGUUACAUACUAGGCAAAGUAUUGGAUACAAUAAUCAGGAAACAAACACAAUUGGUCCAGAAUUUAAAACUUUAUGAGCGAAGUGCUGGCACAGGACUUACAACAGAGGAUUGAGCAUCA
B9: chr3:127788656:127788657:+_ENSG00000058262_ENST00000243253|hu_hu|motif|central (ssRNA)
RNA: GGGAGUUCUACAGUCCGACGAUCCACUUUCACAGUUCUUUUUGCCAGUGCCAGGAUAAAAAGCAAAAUUUUAAAUUGGAAAAUGUCGGGCACUUUACACAGUGGAAUGAAAGAAUACGAAAUUCAAAAACAUUAUUAAAAGUCCAACAGAGGAUUGAGCAUCA
B10: 95941554_95941674_2216_3pUTR_ENSG00000164938_ENST00000448464|human|control|control (ssRNA)
RNA: GGGAGUUCUACAGUCCGACGAUCGCCAGAGUGGUUAAAGAUUUUGCCUGAAGUUAAAACAAAAAAUGAAAAGUCACUUGGACUGCAGGGAAGAAUACUUACAAUACAAGGCAAUUAAAAAAAAAAAAAGAAAAAAGUUGAGCCCAACAGAGGAUUGAGCAUCA
B11: chr3:154749246:154749247:-_ENSMUSG00000053870_ENSMUST00000066568|mus_hu|FALSE|FALSE (ssRNA)
RNA: GGGAGUUCUACAGUCCGACGAUCGCCAUUUUUAUUAUUAAAAAUAGAAUUACAGUUGAGGAGAGAAGUGCCAGUGAAUACUUAGAACUUCACUGGACCAAAAGCCUCAAAAAAGAUGGAAAAAUUCCAAAGGUAUGCUUAGAACAACAGAGGAUUGAGCAUCA
B12: 140276459_140277056_1559_CDS_ENSMUSG00000040945_ENSMUST00000038893|mouse|control|control (ssRNA)
RNA: GGGAGUUCUACAGUCCGACGAUCGUCUCGCGCUAUCACCAAGGAGUGUGAAUAGCCCAUGGCCACCUGUUCGGAGAAGAUGCCAUCCAGAGUCUUCACCUCCUGGGCCGCAGUAGAAGACUUGGGCUUGUGGUCCCCAUACCCCAACAGAGGAUUGAGCAUCA
B13: chr18:77696836:77696837:-_ENSMUSG00000025427_ENSMUST00000026494|mus_mus|FALSE|FALSE (ssRNA)
RNA: GGGAGUUCUACAGUCCGACGAUCUCCUCGGGAUAGAGGGAUGAGAGGGCUUAGGAAUGUAGGGAGGGGAGGGAAGACAGAGAGCAGACUUGAGGUGGGGAAAGAGGCCUGGGGGAGGGGGCACGAGUGACAAGUGAAAGGAUUCAACAGAGGAUUGAGCAUCA
B14: chr11:71671816:71671817:+_ENSG00000137522_ENST00000530137|hu_hu|FALSE|FALSE (ssRNA)
RNA: GGGAGUUCUACAGUCCGACGAUCGCGAUGAGGAUGAGGACCAUUUCAGCAUGCAUAGCUUCAUGGCCACGGUGCUUGGCAUGCAUGCGUGCGUGCUCGACCCUCAUCCAGCUCCCGUUCCCCAGCAGCACCACCUCCAACCUCCAACAGAGGAUUGAGCAUCA

Whole data set: some 24,000 sequences, median “enrichment r” near 0.99, cut for the highest 2% near 3.7. The sample as a whole holds a higher share of the highest values than the screen did.

This test addresses T1, UNK ZnF1-3. In words: nsRBNS (natural sequence RNA bind-n-seq); RBNS binding buffer (assumed for nsRBNS): 25 mM Tris pH 7.5, 150 mM KCl, 3 mM MgCl2, 0.01% Triton X-100, 500 ug/ml BSA, 20 U/ml SUPERase-In, 4 C; UNK is unkempt and MSI1 is Musashi-1; names of the RNAs are library labels; protein concentration not given here; high values mean tight binding.
In the case of B1, the binding signal came to 1.16 enrichment R. With B2 the figure was 0.83 enrichment R. The molecule B3 showed a binding signal of 1.11 enrichment R. With B4 the figure was 0.49 enrichment R. B5 displayed a binding signal of 1.16 enrichment R.

B6 displayed a binding signal of 6.28 enrichment R. With B7 the figure was 1.64 enrichment R. B8: the binding signal was 1.39 enrichment R.

B9 returned a binding signal of 4.09 enrichment R. For the molecule B10, the binding signal was found to be 12.6 enrichment R. B11 had a binding signal of 2.22 enrichment R.

In the case of B12, the binding signal worked out at 0.829 enrichment R. Take B13: the binding signal is 2.5 enrichment R. With B14, the binding signal turned out to be 0.585 enrichment R.
